Source: the supplement of paper PMC10849652
Targets with a hit are over-represented here; the source holds about 8,800 in all. About 0.5% of all pairs of compound and target were hits. A number with no mark means an inactive call.

compound: C1=CC=C(C=C1)[C@H](COC2=CC3=C(C=C2)NC(=O)N3)NC(=O)C4=CC=CN(C4=O)CC5=CC(=C(C=C5)F)F; test: log2 fold change, soluble protein after heating vs DMSO (PISA); higher = thermal stabilisation; K562 lysate, 10 uM; active = over 0.2 and 3.5 SD of the protein, either way, in both replicates (recomputed)
In short: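 Dounce homogenisation of K562 pellets in PBS pH 7.4 with 1 mM MgCl2 produced a crude extract, used at 1 mg/mL protein. Exposure to 10 μM compound lasted 30 min, and aliquots were then heated for 3 min across 48°C-58°C, pooled and brought to 0.5% NP-40 at 4°C. The supernatant after 21,000xg for 90 min was quantified by TMTpro 16plex LC-MS/MS with channel sums equalised. Duplicate values are given as log-two fold change in thermal stability relative to solvent controls.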

Sequence of UniProt Q6P2E9 (Q6P2E9 whole entry, looked up): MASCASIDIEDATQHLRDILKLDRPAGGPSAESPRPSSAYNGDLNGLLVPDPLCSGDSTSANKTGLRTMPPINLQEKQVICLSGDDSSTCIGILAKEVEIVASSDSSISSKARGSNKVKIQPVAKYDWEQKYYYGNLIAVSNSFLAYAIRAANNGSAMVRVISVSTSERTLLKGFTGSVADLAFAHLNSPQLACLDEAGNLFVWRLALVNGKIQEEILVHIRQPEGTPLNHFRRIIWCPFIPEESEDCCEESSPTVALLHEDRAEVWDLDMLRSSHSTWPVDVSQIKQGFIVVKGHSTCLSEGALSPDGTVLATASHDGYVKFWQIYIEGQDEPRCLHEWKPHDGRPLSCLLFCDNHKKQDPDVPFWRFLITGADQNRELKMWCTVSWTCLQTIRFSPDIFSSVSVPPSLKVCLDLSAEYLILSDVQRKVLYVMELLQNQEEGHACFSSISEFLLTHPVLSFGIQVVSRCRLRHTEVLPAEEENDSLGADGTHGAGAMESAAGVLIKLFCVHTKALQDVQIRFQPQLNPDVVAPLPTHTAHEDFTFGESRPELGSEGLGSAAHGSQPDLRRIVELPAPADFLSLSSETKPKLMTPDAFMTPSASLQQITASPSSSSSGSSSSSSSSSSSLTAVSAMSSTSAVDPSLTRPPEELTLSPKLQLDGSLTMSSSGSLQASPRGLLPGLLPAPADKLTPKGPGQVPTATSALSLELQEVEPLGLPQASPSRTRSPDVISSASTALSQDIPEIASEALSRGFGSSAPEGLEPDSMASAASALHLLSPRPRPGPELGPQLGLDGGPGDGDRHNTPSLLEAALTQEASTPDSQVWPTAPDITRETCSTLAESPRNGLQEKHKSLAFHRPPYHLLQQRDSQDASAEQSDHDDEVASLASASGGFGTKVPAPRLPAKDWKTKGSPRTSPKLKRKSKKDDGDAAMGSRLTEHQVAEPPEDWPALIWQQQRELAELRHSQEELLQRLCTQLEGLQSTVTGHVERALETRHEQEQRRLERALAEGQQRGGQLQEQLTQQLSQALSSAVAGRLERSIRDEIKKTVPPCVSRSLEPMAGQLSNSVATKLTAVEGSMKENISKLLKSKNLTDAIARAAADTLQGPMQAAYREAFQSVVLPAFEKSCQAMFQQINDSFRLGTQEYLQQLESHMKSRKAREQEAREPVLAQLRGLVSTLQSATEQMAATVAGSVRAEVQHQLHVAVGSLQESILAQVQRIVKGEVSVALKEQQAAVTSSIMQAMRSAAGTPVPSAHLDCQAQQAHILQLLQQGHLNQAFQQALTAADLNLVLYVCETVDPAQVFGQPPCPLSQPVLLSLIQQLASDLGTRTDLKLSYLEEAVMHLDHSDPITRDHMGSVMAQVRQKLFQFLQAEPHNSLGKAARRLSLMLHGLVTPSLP
Sequence of UniProt Q6P4F2 (Q6P4F2 whole entry, looked up): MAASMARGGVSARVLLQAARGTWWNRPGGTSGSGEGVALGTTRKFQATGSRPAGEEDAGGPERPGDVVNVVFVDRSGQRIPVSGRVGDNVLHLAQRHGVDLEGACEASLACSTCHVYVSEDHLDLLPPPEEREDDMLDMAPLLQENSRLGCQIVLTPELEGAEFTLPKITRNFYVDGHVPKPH
Sequence of UniProt Q9UBQ6 (Q9UBQ6 whole entry, looked up): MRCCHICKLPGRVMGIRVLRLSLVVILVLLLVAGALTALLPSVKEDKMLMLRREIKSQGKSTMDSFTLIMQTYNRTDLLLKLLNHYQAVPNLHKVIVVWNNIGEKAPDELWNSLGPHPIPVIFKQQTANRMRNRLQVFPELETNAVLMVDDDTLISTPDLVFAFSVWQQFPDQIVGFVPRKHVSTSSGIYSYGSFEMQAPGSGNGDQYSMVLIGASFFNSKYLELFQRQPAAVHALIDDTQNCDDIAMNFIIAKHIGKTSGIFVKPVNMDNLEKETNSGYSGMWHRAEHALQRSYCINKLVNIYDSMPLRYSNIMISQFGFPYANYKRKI
Sequence of UniProt Q14674 (Q14674 whole entry, looked up): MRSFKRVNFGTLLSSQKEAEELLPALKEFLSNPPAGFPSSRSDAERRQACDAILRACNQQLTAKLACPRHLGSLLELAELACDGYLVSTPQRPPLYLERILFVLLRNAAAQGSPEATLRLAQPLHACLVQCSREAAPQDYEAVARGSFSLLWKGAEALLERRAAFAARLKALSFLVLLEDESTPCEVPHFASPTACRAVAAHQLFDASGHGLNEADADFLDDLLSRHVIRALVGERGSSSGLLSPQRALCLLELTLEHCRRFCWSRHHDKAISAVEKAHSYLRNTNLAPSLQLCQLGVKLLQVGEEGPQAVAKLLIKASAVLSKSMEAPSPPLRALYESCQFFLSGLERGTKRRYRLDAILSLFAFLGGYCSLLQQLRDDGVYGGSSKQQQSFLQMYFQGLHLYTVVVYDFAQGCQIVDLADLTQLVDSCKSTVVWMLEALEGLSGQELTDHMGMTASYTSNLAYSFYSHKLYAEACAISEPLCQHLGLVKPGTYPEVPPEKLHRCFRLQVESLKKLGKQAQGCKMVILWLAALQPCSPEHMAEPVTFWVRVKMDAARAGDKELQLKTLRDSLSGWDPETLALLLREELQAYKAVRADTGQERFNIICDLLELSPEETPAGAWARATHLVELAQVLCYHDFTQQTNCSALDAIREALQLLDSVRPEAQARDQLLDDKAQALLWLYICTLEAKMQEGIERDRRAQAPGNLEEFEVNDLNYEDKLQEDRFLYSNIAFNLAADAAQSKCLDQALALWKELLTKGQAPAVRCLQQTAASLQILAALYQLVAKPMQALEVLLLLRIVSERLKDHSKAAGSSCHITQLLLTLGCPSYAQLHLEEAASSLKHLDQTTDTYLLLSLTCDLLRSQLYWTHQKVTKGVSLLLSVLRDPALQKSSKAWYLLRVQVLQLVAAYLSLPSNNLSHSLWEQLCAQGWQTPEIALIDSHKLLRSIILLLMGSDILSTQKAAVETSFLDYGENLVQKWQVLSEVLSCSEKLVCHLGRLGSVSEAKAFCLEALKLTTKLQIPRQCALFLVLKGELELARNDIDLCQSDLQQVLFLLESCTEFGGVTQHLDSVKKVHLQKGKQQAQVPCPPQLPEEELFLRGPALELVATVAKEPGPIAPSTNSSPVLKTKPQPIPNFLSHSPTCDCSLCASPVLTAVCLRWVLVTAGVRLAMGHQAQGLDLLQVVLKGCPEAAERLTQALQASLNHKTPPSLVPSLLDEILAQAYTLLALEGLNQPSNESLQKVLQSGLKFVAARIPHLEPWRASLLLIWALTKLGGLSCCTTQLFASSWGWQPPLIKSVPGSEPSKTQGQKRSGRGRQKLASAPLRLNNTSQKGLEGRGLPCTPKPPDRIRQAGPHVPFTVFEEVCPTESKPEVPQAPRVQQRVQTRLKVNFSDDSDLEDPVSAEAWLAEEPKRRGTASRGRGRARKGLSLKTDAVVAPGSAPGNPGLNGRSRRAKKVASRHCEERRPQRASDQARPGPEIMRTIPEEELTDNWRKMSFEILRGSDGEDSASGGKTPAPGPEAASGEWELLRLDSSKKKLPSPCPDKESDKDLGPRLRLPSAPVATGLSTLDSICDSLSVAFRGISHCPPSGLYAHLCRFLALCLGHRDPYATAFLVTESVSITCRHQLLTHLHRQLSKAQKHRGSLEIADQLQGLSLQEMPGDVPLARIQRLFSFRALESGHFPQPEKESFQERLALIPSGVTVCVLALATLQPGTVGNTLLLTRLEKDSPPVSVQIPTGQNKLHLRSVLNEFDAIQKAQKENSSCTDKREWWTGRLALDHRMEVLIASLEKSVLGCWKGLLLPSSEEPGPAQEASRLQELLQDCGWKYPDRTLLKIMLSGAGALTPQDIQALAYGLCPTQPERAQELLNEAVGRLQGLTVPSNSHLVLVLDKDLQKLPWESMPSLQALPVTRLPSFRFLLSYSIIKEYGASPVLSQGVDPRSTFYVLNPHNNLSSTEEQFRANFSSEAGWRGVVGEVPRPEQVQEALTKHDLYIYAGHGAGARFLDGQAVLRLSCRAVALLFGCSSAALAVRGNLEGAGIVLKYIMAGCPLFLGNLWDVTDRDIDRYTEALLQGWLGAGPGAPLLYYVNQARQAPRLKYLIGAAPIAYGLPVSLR
Sequence of UniProt Q5T0N5 (Q5T0N5 whole entry, looked up): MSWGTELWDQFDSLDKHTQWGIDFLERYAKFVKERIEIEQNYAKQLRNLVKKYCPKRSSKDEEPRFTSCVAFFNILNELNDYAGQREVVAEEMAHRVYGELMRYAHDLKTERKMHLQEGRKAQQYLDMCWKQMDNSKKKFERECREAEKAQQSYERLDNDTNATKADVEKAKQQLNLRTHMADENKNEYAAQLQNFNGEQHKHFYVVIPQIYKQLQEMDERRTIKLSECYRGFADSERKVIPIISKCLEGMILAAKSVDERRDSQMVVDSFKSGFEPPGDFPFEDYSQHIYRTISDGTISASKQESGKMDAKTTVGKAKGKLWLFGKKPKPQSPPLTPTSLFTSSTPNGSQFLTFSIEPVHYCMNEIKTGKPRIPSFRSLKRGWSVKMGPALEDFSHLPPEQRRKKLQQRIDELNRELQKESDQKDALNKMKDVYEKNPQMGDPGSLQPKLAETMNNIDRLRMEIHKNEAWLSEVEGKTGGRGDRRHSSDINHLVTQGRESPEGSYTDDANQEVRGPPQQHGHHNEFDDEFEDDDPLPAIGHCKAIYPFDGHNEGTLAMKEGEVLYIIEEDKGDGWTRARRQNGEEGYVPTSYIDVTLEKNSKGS
Sequence of UniProt O14893 (O14893 whole entry, looked up): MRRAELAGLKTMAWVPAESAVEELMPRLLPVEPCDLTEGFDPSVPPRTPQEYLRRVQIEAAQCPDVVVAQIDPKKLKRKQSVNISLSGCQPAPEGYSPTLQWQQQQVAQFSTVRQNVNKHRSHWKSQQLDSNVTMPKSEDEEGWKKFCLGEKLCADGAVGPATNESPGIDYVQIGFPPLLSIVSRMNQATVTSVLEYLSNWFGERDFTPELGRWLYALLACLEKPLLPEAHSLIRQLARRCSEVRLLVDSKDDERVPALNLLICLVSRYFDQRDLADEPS
Sequence of UniProt Q6IPR1 (Q6IPR1 whole entry, looked up): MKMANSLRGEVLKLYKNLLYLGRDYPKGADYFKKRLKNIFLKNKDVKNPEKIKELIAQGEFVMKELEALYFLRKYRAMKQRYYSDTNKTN

| Target | log2 fold change |
| --- | --- |
| GEMIN2 (UniProt O14893) | -0.009 |
| FYB1 isoform 3 (UniProt O15117) | 0.011 |
| FANCD2 isoform 1 (UniProt Q9BXW9) | -0.002 |
| EIF2B5 (UniProt Q13144) | -0.03 |
| DTYMK (UniProt P23919) | -0.041 |
| FDX2 (UniProt Q6P4F2) | -0.039 |
| FNBP1L (UniProt Q5T0N5) | -0.082 |
| GGA2 (UniProt Q9UJY4) | -0.055 |
| FBXO30 (UniProt Q8TB52) | -0.034 |
| ESRRA (UniProt P11474) | 0.204 |
| EIF1 (UniProt P41567) | 0.146 |
| GEMIN4 (UniProt P57678) | -0.036 |
| ESPL1 (UniProt Q14674) | 0.016 |
| EIF3I (UniProt Q13347) | -0.038 |
| DTL (UniProt Q9NZJ0) | 0.033 |
| FADS3 (UniProt Q9Y5Q0) | 0.021 |
| GGT7 (UniProt Q9UJ14) | -0.138 |
| ETFRF1 (UniProt Q6IPR1) | 0.021 |

| Target | log2 fold change |
| --- | --- |
| FBXO9 (UniProt Q9UK97) | -0.07 |
| EXTL2 (UniProt Q9UBQ6) | 0.208 |
| ERI1 (UniProt Q8IV48) | 0.071 |
| FAM53B (UniProt Q14153) | 0.044 |
| EP400 isoform 5 (UniProt Q96L91) | -0.008 |
| ENO1, A0A2R8YEM5 | 0.026 |
| GART (UniProt P22102) | -0.04 |
| ESYT2 (UniProt H7BXI1) | 0.004 |
| EIF2B3 (UniProt Q9NR50) | -0.047 |
| EP300 (UniProt Q09472) | -0.048 |
| EEF1AKNMT (UniProt Q8N6R0) | -0.012 |
| ERLIN2 (UniProt O94905) | 0.009 |
| EPB41, A0A2R8Y6D0 | -0.052 |
| FAM83D (UniProt Q9H4H8) | -0.021 |
| EDC4 (UniProt Q6P2E9) | -0.026 |
| EPHX2 (UniProt P34913) | 0.021 |
| GAMT (UniProt Q14353) | -0.025 |
| ENSA isoform 3 (UniProt O43768) | 0.037 |
